Test results reported in the supplement of paper PMC10981050.
“And” between values parts separate entries of the source, which are not always exact repeats. Equal values may be shown once. Where a name gives a salt, the structure may show the parent alone.

Tests used:
Assay in all cases: cell viability relative to vehicle control; higher = less cytotoxic
Details in all cases: 10 µM
K562 = system: K562
How it was run: (§1)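 Four leukaemia lines, as CRISPR-edited mutant clones and isogenic wild-type clones, were tested against Selleck bioactive, kinase and epigenetic probe libraries after removal of identity-inconsistent compounds. Cells were exposed to a single 10 µM dose for 48 h, and CellTiter-Glo luminescence was then read. Viability was calculated relative to the on-plate vehicle control.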

MARIMO = system: MARIMO
How it was run: as §1

MOLM14 = system: MOLM14
How it was run: as §1

OCI-AML2 = system: OCI-AML2
How it was run: as §1

Row | SMILES | cell viability (K562; SRSF2 genotype: SRSF2 P95H/wt) | cell viability (K562; SRSF2 genotype: SRSF2 wt/wt) [%] | cell viability (MARIMO; SRSF2 genotype: SRSF2 P95H/wt) [%] | cell viability (MARIMO; SRSF2 genotype: SRSF2 wt/wt) [%] | cell viability (MOLM14; SRSF2 genotype: SRSF2 P95H/wt) [%] | cell viability (MOLM14; SRSF2 genotype: SRSF2 wt/wt) [%] | cell viability (OCI-AML2; SRSF2 genotype: P95H/wt) [%] | cell viability (OCI-AML2; SRSF2 genotype: wt/wt) [%]
1 | CCCCCCCCCCCCCCCC(=O)N[C@@H](CCSC)C(=O)NCC(=O)N[C@@H](Cc1ccc(O)cc1)C(=O)N[C@@H](CCC(N)=O)C(=O)N[C@@H](CCCCN)C(=O)N[C@@H](CCCCN)C(=O)N[C@@H](CC(C)C)C(=O)N[C@@H](CCCNC(=N)N)C(=O)N[C@@H](CO)C(=O)N[C@@H](CCSC)C(=O)N[C@H](C(=O)N[C@@H](CC(=O)O)C(=O)N[C@@H](CCCCN)C(=O)N[C@@H](Cc1ccc(O)cc1)C(=O)N[C@@H](CCCNC(=N)N)C(=O)N[C@@H](CC(C)C)C(=O)O)[C@@H](C)O | 90.8% and 92.9% | 90 | 76.6 | 82.2 | 58.6 | 72.7 | 75.1 | 94.9
2 | Cc1cc(C(=O)Nc2nc3cccc(Cl)c3n2[C@@H]2CCCCN(C(=O)/C=C/CN(C)C)C2)ccn1 [Nazartinib (EGF816, NVS-816)] | 74.5% and 75.6% | 69.3 | 27.6 | 35.6 | 53 | 48.9 | 44.4 | 56.7
3 | COc1c(N2C[C@@H]3CCCN[C@@H]3C2)c(F)cc2c(=O)c(C(=O)O)cn(C3CC3)c12 [Moxifloxacin] | 94.1% and 92.9% | 90.2 | 93.9 | 99.8 | 95.3 | 96.4 | 86.8 | 90.4
4 | CSCC[C@H](NC(=O)[C@H](CC(C)C)NC(=O)[C@H](Cc1c[nH]c2ccccc12)NC(=O)[C@H](CCC(N)=O)NC(=O)[C@@H](NC(=O)[C@H](Cc1ccccc1)NC(=O)[C@H](CC(=O)O)NC(=O)[C@H](CCC(N)=O)NC(=O)[C@H](C)NC(=O)[C@H](CCCNC(=N)N)NC(=O)[C@H](CCCNC(=N)N)NC(=O)[C@H](CO)NC(=O)[C@H](CC(=O)O)NC(=O)[C@H](CC(C)C)NC(=O)[C@H](Cc1ccc(O)cc1)NC(=O)[C@H](CCCCN)NC(=O)[C@H](CO)NC(=O)[C@H](Cc1ccc(O)cc1)NC(=O)[C@H](CC(=O)O)NC(=O)[C@H](CO)NC(=O)[C@@H](NC(=O)[C@H](Cc1ccccc1)NC(=O)[C@@H](NC(=O)CNC(=O)[C@H](CCC(N)=O)NC(=O)[C@H](CO)NC(=O)[C@@H](N)Cc1cnc[nH]1)[C@@H](C)O)[C@@H](C)O)C(C)C)C(=O)N[C@@H](CC(N)=O)C(=O)N[C@H](C(=O)O)[C@@H](C)O [Glucagon HCl] | 113% and 109% | 113 | 107 | 104 | 102 | 108 | 103 | 109
5 | CC(CCC(=O)NCCS(=O)(=O)O)C1CCC2C3C(O)CC4CC(O)CCC4(C)C3CCC12C (configuration not stated) [Sodium Tauroursodeoxycholate (TUDC)] | 91.6% and 88.5% | 89.8 | 94 | 103 | 91.7 | 91.2 | 90.3 | 89.4
6 | Nc1ccc(-c2cccc(C(=O)Nc3cnc4nc(N5CCOCC5)oc4c3)n2)cn1 | 96.8% and 100% | 91.5 | 98.3 | 91.6 | 86 | 87.5 | 103 | 93.7
7 | COC(=O)[C@@H]1[C@H]2C[C@H]3c4[nH]c5ccccc5c4CCN3C[C@@H]2CC[C@@H]1O [Yohimbine hydrochloride (Antagonil)] | 103% and 98.2% | 96.5 | 95.8 | 103 | 95 | 102 | 94.9 | 96.1
8 | CCOC(=O)c1ccc(NC2CCCCC2)c(N)c1 [Ferrostatin-1 (Fer-1)] | 98.7% and 94.8% | 88.4 | 90.6 | 106 | 104 | 102 | 94.3 | 90.4
9 | COC(=O)C1=COC(OC2OC(CO)C(O)C(O)C2O)C2C(CO)=CC(O)C12 (configuration not stated) | 105% and 104% | 109 | 105 | 93.2 | 105 | 107 | 98.6 | 98.7
10 | CN(C)CCC[C@@]1(c2ccc(F)cc2)OCc2cc(C#N)ccc21 [Escitalopram Oxalate] | 87.5% and 88.8% | 92.8 | 85.4 | 91.1 | 89.4 | 93.7 | 89.2 | 88.4
11 | CCCCCCOC(=O)NC(=N)c1ccc(NCc2nc3cc(C(=O)N(CCC(=O)OCC)c4ccccn4)ccc3n2C)cc1 [BIBR-1048 (Dabigatran)] | 67% and 66.3% | 67.2 | 55.2 | 55 | 0.49 | 0.53 | 55 | 35.7
12 | COc1cc(C(=O)N2CCC(N3CCN(C)CC3)CC2)ccc1Nc1ncc2c(n1)N(C)c1ccccc1C(=O)N2C | 49.8% and 57.1% | 61.2 | 26.9 | 31.8 | 16.3 | 20.6 | 10.9 | 21.2
13 | NC(=O)Cc1cccc(C(=O)c2ccccc2)c1N [Nepafenac] | 96.5% and 95.7% | 91.7 | 93.8 | 93.8 | 95.4 | 96.5 | 87.7 | 92.4
14 | C[C@H](NC(=O)C(=O)Nc1ccccc1C(C)(C)C)C(=O)N[C@@H](CC(=O)O)C(=O)COc1c(F)c(F)cc(F)c1F | 106% and 107% | 108 | 111 | 107 | 90.2 | 101 | 111 | 106
15 | COc1ccnc(C[S+]([O-])c2nc3cc(OC(F)F)ccc3[nH]2)c1OC (configuration not stated) [Pantoprazole (Protonix)] | 103% and 104% | 102 | 109 | 103 | 115 | 112 | 113 | 96.5
16 | CCc1ccc(-c2nc(CSCC(=O)NCCc3ccccc3)c(C)o2)cc1 | 89.7% and 94% | 94.9 | 84.1 | 99.9 | 87.5 | 96.8 | 74.5 | 91.2
17 | COc1cc(/C=C/C(=O)N2CCN(CC(=O)N3CCCC3)CC2)cc(OC)c1OC [Cinepazide maleate] | 102% and 105% | 99.2 | 99.5 | 106 | 106 | 105 | 106 | 108
18 | CN(C)CCCNC(=O)c1ccc(-c2cc(O)c3ncccc3c2)cc1 | 55% and 32.1% | 47.3 | 52.3 | 53 | 40.7 | 24.9 | 33 | 33.2
19 | COc1cc2nc(N3CCCN(C)CC3)nc(NC3CCN(Cc4ccccc4)CC3)c2cc1OC | 6.31% and 1.97% | 3.98 | 0.75 | 0.69 | 0.24 | 0.26 | 0.23 | 0.28
20 | CC(C)Oc1ccc2c(=O)c(-c3ccccc3)coc2c1 [Ipriflavone] | 88.2% and 88.5% | 94 | 85.2 | 88.1 | 110 | 113 | 71.6 | 75.8

Row | SMILES | cell viability (K562; SRSF2 genotype: SRSF2 P95H/wt) | cell viability (K562; SRSF2 genotype: SRSF2 wt/wt) [%] | cell viability (MARIMO; SRSF2 genotype: SRSF2 P95H/wt) [%] | cell viability (MARIMO; SRSF2 genotype: SRSF2 wt/wt) [%] | cell viability (MOLM14; SRSF2 genotype: SRSF2 P95H/wt) [%] | cell viability (MOLM14; SRSF2 genotype: SRSF2 wt/wt) [%] | cell viability (OCI-AML2; SRSF2 genotype: P95H/wt) [%] | cell viability (OCI-AML2; SRSF2 genotype: wt/wt) [%]
21 | CC(COc1ccccc1)N(CCCl)Cc1ccccc1 (configuration not stated) [Phenoxybenzamine HCl] | 66.1% and 73.8% | 63.2 | 67.3 | 72.5 | 57.5 | 62.7 | 54.4 | 62.1
22 | COc1cc(/C=C/C(=O)O[C@H]2[C@H](O)[C@@H](CO)O[C@@]2(CO)O[C@H]2O[C@H](CO)[C@@H](O)[C@H](O)[C@H]2O)ccc1O [Sibiricose A5] | 113% and 112% | 115 | 108 | 99.2 | 110 | 112 | 107 | 95.7
23 | CS(=O)(=O)c1cccc(C[C@H](NC(=O)c2c(Cl)cc3c(c2Cl)CCN(C(=O)c2ccc4ccoc4c2)C3)C(=O)O)c1 [Lifitegrast] | 96.8% and 97% | 90.3 | 90.5 | 102 | 93.7 | 96.6 | 92.2 | 94.9
24 | C[C@@H]1CCO[C@H]2Cn3cc(C(=O)NCc4ccc(F)cc4F)c(=O)c(O)c3C(=O)N12 | 84.5% and 87% | 77.5 | 84.3 | 98.4 | 94.1 | 94 | 92 | 98.5
25 | COc1ccc(Cl)cc1NC(=O)Nc1cc(C)nc2ccccc12 | 81.3% and 91.2% | 87 | 98.8 | 99.1 | 87.6 | 90.1 | 82.7 | 74.1
26 | CC(=NNC(=S)N1CCC1)c1ccccn1 | 20.3% and 23% | 23.7 | 7.26 | 11.4 | 1.22 | 0.64 | 11 | 9.98
27 | CCc1nc(C(N)=O)c(Nc2ccc(N3CCC(N4CCN(C)CC4)CC3)c(OC)c2)nc1NC1CCOCC1 [Gilteritinib (ASP2215)] | 89% and 85.7% | 91.4 | 40.9 | 40.6 | 4.58 | 8.89 | 14.3 | 21.3
28 | CC1(C)CCC[C@](C)([C@H]2CC[C@]3(C)[C@@H]2[C@H](O)C[C@@H]2[C@@]4(C)CC[C@H](O)C(C)(C)[C@@H]4[C@@H](O)C[C@]23C)O1 [Panaxatriol] | 105% and 99.1% | 97.5 | 103 | 105 | 98.6 | 103 | 102 | 109
29 | NCCNc1ccc(NCCN)c2c1C(=O)c1ccncc1C2=O [Pixantrone Maleate] | 18.2% and 23.9% | 20.5 | 10.7 | 7.14 | 0.24 | 0.35 | 0.25 | 0.85
30 | CC1CCC2(C(=O)OC3OC(CO)C(O)C(O)C3O)CCC3(C)C(=CCC4C5(C)CCC(OC6OCC(O)C(O)C6O)C(C)(C)C5CCC43C)C2C1(C)O (configuration not stated) [Ziyu-glycoside I] | 103% and 96.8% | 99.4 | 101 | 99.9 | 107 | 105 | 99 | 100
31 | C=CCNC(N)=S [Allylthiourea] | 98.8% and 95.9% | 107 | 108 | 112 | 101 | 104 | 99.8 | 110
32 | CC(=O)OCCc1ccc(O)c(O)c1 [Hydroxytyrosol Acetate] | 93.5% and 95.4% | 104 | 85.5 | 98.6 | 95.7 | 103 | 108 | 110
33 | CCOC(=O)c1ncn2c1CN(C)C(=O)c1cc(F)ccc1-2 [Flumazenil] | 107% and 101% | 108 | 95.9 | 107 | 106 | 101 | 94 | 103
34 | Cc1cccc(Nc2ccncc2S(=O)(=O)NC(=O)NC(C)C)c1 [Torsemide (Demadex)] | 100% and 105% | 102 | 101 | 103 | 105 | 101 | 103 | 104
35 | CC(C)N1CCN(Cc2cnc(-c3cc(-c4cccc5[nH]ccc45)cc4[nH]ncc34)o2)CC1 | 39.8% and 29.8% | 36.8 | 53.7 | 52.9 | 68.2 | 61.6 | 30.8 | 39.8
36 | CC(C)=CCC/C(C)=C/C=O [Citral] | 96% and 106% | 94.4 | 88.4 | 98.9 | 88.2 | 94.8 | 95.3 | 92
37 | O=C(O)c1ccc(O)cc1 [4-Hydroxybenzoic acid] | 93.3% and 100% | 98.8 | 93.4 | 97.5 | 98.4 | 99.5 | 87 | 102
38 | COc1cc2oc(=O)ccc2cc1O [Isoscopoletin] | 95.2% and 95.4% | 96.4 | 95.6 | 94.7 | 104 | 97.2 | 97.1 | 93.8
39 | Cc1nc(-c2cn3c(n2)-c2ccc(-c4cnn(C(C)(C)C(N)=O)c4)cc2OCC3)n(C(C)C)n1 | 74.5% and 79.4% | 72.8 | 45.2 | 42 | 32.3 | 40.1 | 8.91 | 22.8
